# The sample as a whole holds a higher share of the strongest signals than the screen did.
# Assays:
# Assay in all cases: glycan array binding signal (z-score within array); higher = stronger binding
# Settings in all cases: glycan notation: IUPAC condensed, linker removed
# Fuc(a1-2)Gal(b1-3)GlcNAc = biological target: Fuc(a1-2)Gal(b1-3)GlcNAc
# Method in brief: (§1)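 The binding signal is a Z-score computed within each array. Data were drawn from 3228 arrays in the Consortium for Functional Glycomics database, restricted to those with a known protein sequence. Scores were averaged over arrays of the same protein sequence at different concentrations or buffers, and over linkers, and negative values can be taken as non-binding.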
# [1] = biological target: Fuc(a1-2)Gal(b1-3)GlcNAc(b1-2)Man(a1-3)[Fuc(a1-2)Gal(b1-3)GlcNAc(b1-2)Man(a1-6)]Man(b1-4)GlcNAc(b1-4)GlcNAc
# Method in brief: as §1
# [2] = biological target: Fuc(a1-2)Gal(b1-3)[Fuc(a1-4)]GlcNAc(b1-3)[Gal(b1-4)GlcNAc(b1-6)]Gal(b1-4)Glc
# Method in brief: as §1
# [3] = biological target: Fuc(a1-2)Gal(b1-4)GlcNAc(b1-3)GalNAc
# Method in brief: as §1
# [4] = biological target: Fuc(a1-2)[Gal(a1-3)]Gal(b1-4)[Fuc(a1-3)]GlcNAc(b1-3)GalNAc
# Method in brief: as §1
# [5] = biological target: Fuc(a1-3)[Gal(b1-4)]GlcNAc6S
# Method in brief: as §1
# Gal(a1-3)Gal = biological target: Gal(a1-3)Gal
# Method in brief: as §1
# [6] = biological target: Gal(a1-3)Gal(b1-3)GlcNAc(b1-2)Man(a1-3)[Gal(a1-3)Gal(b1-3)GlcNAc(b1-2)Man(a1-6)]Man(b1-4)GlcNAc(b1-4)GlcNAc
# Method in brief: as §1
# [7] = biological target: Gal(a1-4)Gal(b1-3)GlcNAc(b1-2)Man(a1-3)[Gal(a1-4)Gal(b1-3)GlcNAc(b1-2)Man(a1-6)]Man(b1-4)GlcNAc(b1-4)GlcNAc
# Method in brief: as §1
# [8] = biological target: Gal(b1-3)GlcNAc(a1-3)Gal(b1-4)GlcNAc
# Method in brief: as §1
# [9] = biological target: Gal(b1-3)GlcNAc(b1-2)Man(a1-3)[Gal(b1-3)GlcNAc(b1-2)Man(a1-6)]Man(b1-4)GlcNAc(b1-4)[Fuc(a1-6)]GlcNAc
# Method in brief: as §1
# [10] = biological target: Gal(b1-3)GlcNAc(b1-3)Gal(b1-4)GlcNAc(b1-3)Gal(b1-4)GlcNAc(b1-2)[Gal(b1-3)GlcNAc(b1-3)Gal(b1-4)GlcNAc(b1-3)Gal(b1-4)GlcNAc(b1-6)]Man(a1-6)[Gal(b1-3)GlcNAc(b1-3)Gal(b1-4)GlcNAc(b1-3)Gal(b1-4)GlcNAc(b1-2)Man(a1-3)]Man(b1-4)GlcNAc(b1-4)[Fuc(a1-6)]GlcNAc
# Method in brief: as §1
# [11] = biological target: Gal(b1-3)GlcNAc(b1-6)GalNAc
# Method in brief: as §1
# [12] = biological target: Gal(b1-3)[Neu5Ac(a2-6)]GalNAc
# Method in brief: as §1
# [13] = biological target: Gal(b1-4)GlcNAc(b1-2)[Gal(b1-4)GlcNAc(b1-6)]Man(a1-6)[GlcNAc(b1-4)][Gal(b1-4)GlcNAc(b1-2)Man(a1-3)]Man(b1-4)GlcNAc(b1-4)GlcNAc
# Method in brief: as §1
# [14] = biological target: Gal(b1-4)GlcNAc(b1-3)Gal(b1-4)GlcNAc(b1-3)Gal(b1-4)GlcNAc
# Method in brief: as §1
# [15] = biological target: Gal(b1-4)GlcNAc(b1-3)Gal(b1-4)GlcNAc(b1-3)Gal(b1-4)GlcNAc(b1-2)Man(a1-3)[Gal(b1-4)GlcNAc(b1-3)Gal(b1-4)GlcNAc(b1-3)Gal(b1-4)GlcNAc(b1-2)Man(a1-6)]Man(b1-4)GlcNAc(b1-4)GlcNAc
# Method in brief: as §1
# [16] = biological target: Gal(b1-4)GlcNAc(b1-3)Gal(b1-4)GlcNAc(b1-3)Gal(b1-4)GlcNAc(b1-2)Man(a1-3)[Gal(b1-4)GlcNAc(b1-3)Gal(b1-4)GlcNAc(b1-3)Gal(b1-4)GlcNAc(b1-2)Man(a1-6)]Man(b1-4)GlcNAc(b1-4)[Fuc(a1-6)]GlcNAc
# Method in brief: as §1
# [17] = biological target: Gal(b1-4)GlcNAc(b1-3)Gal(b1-4)GlcNAc(b1-3)Gal(b1-4)GlcNAc(b1-3)Gal(b1-4)GlcNAc(b1-2)Man(a1-3)[Gal(b1-4)GlcNAc(b1-3)Gal(b1-4)GlcNAc(b1-3)Gal(b1-4)GlcNAc(b1-3)Gal(b1-4)GlcNAc(b1-2)Man(a1-6)]Man(b1-4)GlcNAc(b1-4)GlcNAc
# Method in brief: as §1
# [18] = biological target: Gal(b1-4)GlcNAc(b1-3)Gal(b1-4)GlcNAc(b1-3)Gal(b1-4)GlcNAc(b1-3)Gal(b1-4)GlcNAc(b1-3)Gal(b1-4)GlcNAc(b1-2)Man(a1-3)[Gal(b1-4)GlcNAc(b1-3)Gal(b1-4)GlcNAc(b1-3)Gal(b1-4)GlcNAc(b1-3)Gal(b1-4)GlcNAc(b1-3)Gal(b1-4)GlcNAc(b1-2)Man(a1-6)]Man(b1-4)GlcNAc(b1-4)[Fuc(a1-6)]GlcNAc
# Method in brief: as §1
# [19] = biological target: Gal3S(b1-3)[Fuc(a1-4)]GlcNAc
# Method in brief: as §1
# GlcA(b1-3)Gal = biological target: GlcA(b1-3)Gal
# Method in brief: as §1
# [20] = biological target: GlcNAc(a1-4)Gal(b1-4)GlcNAc
# Method in brief: as §1
# [21] = biological target: GlcNAc(b1-3)Gal(b1-4)GlcNAc(b1-3)Gal(b1-4)GlcNAc(b1-3)Gal(b1-4)GlcNAc(b1-3)Gal(b1-4)GlcNAc(b1-2)Man(a1-3)[GlcNAc(b1-3)Gal(b1-4)GlcNAc(b1-3)Gal(b1-4)GlcNAc(b1-3)Gal(b1-4)GlcNAc(b1-3)Gal(b1-4)GlcNAc(b1-2)Man(a1-6)]Man(b1-4)GlcNAc(b1-4)GlcNAc
# Method in brief: as §1
# Kdn(a2-3)Gal(b1-3)GalNAc = biological target: Kdn(a2-3)Gal(b1-3)GalNAc
# Method in brief: as §1
# [22] = biological target: Man(a1-2)Man(a1-3)[Man(a1-6)]Man(a1-6)[Man(a1-2)Man(a1-3)]Man(b1-4)GlcNAc(b1-4)GlcNAc
# Method in brief: as §1
# [23] = biological target: Man(a1-3)[Man(a1-6)]Man(a1-6)[Man(a1-3)]Man(b1-4)GlcNAc(b1-4)GlcNAc
# Method in brief: as §1
# [24] = biological target: Neu5Ac(a2-3)Gal(b1-3)[Neu5Ac(a2-6)]GalNAc
# Method in brief: as §1
# [25] = biological target: Neu5Ac(a2-3)Gal(b1-4)GlcNAc(b1-2)Man(a1-3)[Neu5Ac(a2-6)Gal(b1-4)GlcNAc(b1-2)Man(a1-6)]Man(b1-4)GlcNAc(b1-4)GlcNAc
# Method in brief: as §1
# [26] = biological target: Neu5Ac(a2-3)Gal(b1-4)GlcNAc(b1-3)Gal(b1-4)GlcNAc(b1-3)Gal(b1-4)GlcNAc(b1-2)Man(a1-3)[Neu5Ac(a2-3)Gal(b1-4)GlcNAc(b1-3)Gal(b1-4)GlcNAc(b1-3)Gal(b1-4)GlcNAc(b1-2)Man(a1-6)]GalNAc
# Method in brief: as §1
# [27] = biological target: Neu5Ac(a2-3)Gal(b1-4)[Fuc(a1-3)]GlcNAc6S
# Method in brief: as §1
# [28] = biological target: Neu5Ac(a2-6)Gal(b1-4)GlcNAc(b1-3)Gal(b1-4)GlcNAc(b1-3)Gal(b1-4)GlcNAc(b1-2)Man(a1-3)[Neu5Ac(a2-6)Gal(b1-4)GlcNAc(b1-3)Gal(b1-4)GlcNAc(b1-3)Gal(b1-4)GlcNAc(b1-2)Man(a1-6)]GalNAc
# Method in brief: as §1
# [29] = biological target: Neu5Ac(a2-8)Neu5Ac(a2-3)Gal(b1-3)GalNAc(b1-4)[Neu5Ac(a2-8)Neu5Ac(a2-3)]Gal(b1-4)Glc
# Method in brief: as §1
# [30] = biological target: Neu5Gc(a2-8)Neu5Gc(a2-6)Gal(b1-4)GlcNAc
# Method in brief: as §1
binder,measurement,setting,value
"HA-61200 (Pseudomonas aeruginosa), Q02SP8_PSEAB (protein) MNKCYALVWNVSQGCWNVVSEGSRRRGKPAGAKAAIASVLALLGATALAPAYALPSGGTVVGGSANGEIHLSGGNSLSVNQKVDKLIANWDSFSVAAGERVIFNQPSSSSIALNRVIGTKASDIQGRIDANGQVFLVNPNGVLFGRGAQVNVGGLVASTLDITDAEFNGNSSRYRFTGPSTNGVLNHGGAITAAEGGSIALLGAQVDNRGTVLAQMGGVGLGAGSDLTLNFDGNKLLDIRVDAGVANALASNGGLLKADGGRVLMAARTANALLNTVVNSQGAIEARSLRGKNGRIVLDG",glycan array binding signal (z-score),Fuc(a1-2)Gal(b1-3)GlcNAc,-1.2
same,glycan array binding signal (z-score),[1],4.52
same,glycan array binding signal (z-score),[2],0.396
same,glycan array binding signal (z-score),[3],-0.278
same,glycan array binding signal (z-score),[4],1.01
same,glycan array binding signal (z-score),[5],1.51
same,glycan array binding signal (z-score),Gal(a1-3)Gal,-0.38
same,glycan array binding signal (z-score),[6],5.54
same,glycan array binding signal (z-score),[7],9.66
same,glycan array binding signal (z-score),[8],-0.012
same,glycan array binding signal (z-score),[9],5.22
same,glycan array binding signal (z-score),[10],2.44
same,glycan array binding signal (z-score),[11],0.257
same,glycan array binding signal (z-score),[12],-0.393
same,glycan array binding signal (z-score),[13],0.379
same,glycan array binding signal (z-score),[14],-0.492
same,glycan array binding signal (z-score),[15],3.1
same,glycan array binding signal (z-score),[16],3.46
same,glycan array binding signal (z-score),[17],5.18
same,glycan array binding signal (z-score),[18],2.6
same,glycan array binding signal (z-score),[19],0.232
same,glycan array binding signal (z-score),GlcA(b1-3)Gal,-0.781
same,glycan array binding signal (z-score),[20],-0.006
same,glycan array binding signal (z-score),[21],0.298
same,glycan array binding signal (z-score),Kdn(a2-3)Gal(b1-3)GalNAc,-0.393
same,glycan array binding signal (z-score),[22],-0.706
same,glycan array binding signal (z-score),[23],1.41
same,glycan array binding signal (z-score),[24],-0.092
same,glycan array binding signal (z-score),[25],-0.276
same,glycan array binding signal (z-score),[26],3.75
same,glycan array binding signal (z-score),[27],-0.953
same,glycan array binding signal (z-score),[28],4.49
same,glycan array binding signal (z-score),[29],-0.215
same,glycan array binding signal (z-score),[30],-0.263

# Source: the supplement of paper PMC8728848
